AID923 – qHTS Assay for Allosteric/Competitive Inhibitors of Caspase-1: Spectroscopic Profiling in AFC Spectral Region; compound fluorescence, AFC spectral region (405/520 nm); Potency, µM (top dose mostly 57.5 µM), for the others: at the top dose fluorescence increase, hits mostly activators; 75,000 tested, 1.1% active; AID 923, 2007; note: potency is the fitted concentration of half-maximal effect; 0% is about no effect
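Titrations up to 57 uM read every 20 sec for 3 min (405/520 nm) with 50 nM caspase 1 and 5 uM Ac-WEHD-AFC, pH 7.5 HEPES buffer. Fluorescence-vs-time intercept gave baseline, scaled against on-plate AFC standard.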
A350 autofl – A350 region autofluorescence. Compound autofluorescence, 340/450 nm, Alexa 350 dye-equivalents; hits give high values. max dye-equivalent concentration, M. 59,000 tested, 11% active. AID 590; in the data active = max dye-equivalent concentration above about 10 nM; inconclusive = mostly about 1.1 nM to 9.6 nM
HSD17B inh – inhibitors of human HSD17B10 dehydrogenase. recombinant HSD17B10, NADH fluorescence kinetic. 75,000 tested, 7.6% active. Potency, µM (doses to about 57.1 µM), for the others: top-dose activity change, negative = inhibition, actives largely listed as inhibitors;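 note: the protocol describes HADH2 (HSD17B10) and not the HSD17B4 of the title; potency is the fitted concentration of half-maximal effect; % is set by controls: 0 for no effect and ±100 for the full control effect; nearly all actives have a fitted effect of over 70% in size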
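Enzyme plus compound, 15 min room temperature; substrate mix added (NAD+ 1 mM, beta-hydroxybutyryl-CoA 90 uM final); plates read kinetically for NADH fluorescence. HADH2 was His-tagged, E. coli-derived, 20 nM.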
GBA activity – human lysosomal glucosylceramidase modulation | purified enzyme, resorufin glucoside fluorescence (screen aimed at inhibitors), 20 min | P04062 | Potency, µM | 48,000 tested, 1.1% active; in the data active = potency below about 15 µM; inconclusive = mostly about 16 µM to 33 µM;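 note: potency is the fitted concentration of half-maximal effect; the screen sought inhibitors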
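Wild-type enzyme at 0.2 nM final in 50mM citric acid/KH2PO4, 10mM sodium taurocholate, 0.01% tween-20, pH 5.9, with resorufin beta-D-glucopyranoside at 30 uM final. Compounds titrated, 20 min at RT, red fluorescence read; AC50 from titration.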
4-MU autofl – compound fluoresces in the 4-MU spectral region; compound autofluorescence, 340/450 nm, 4-MU equivalents; hits give high values; max dye-equivalent concentration, M; 59,000 tested, 11% active; AID 589; in the data active = max dye-equivalent concentration above about 10 nM; inconclusive = mostly about 1.1 nM to 9.6 nM
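Compounds in 100 mM Tris, pH 8.0, incubated 15 min at room temperature, then fluorescence read at 340 nm excitation/450 nm emission. Signal converted to 4-MU dye-equivalent concentration using an on-plate six-point 4-MU standard curve.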
HADH2 inh – HADH2 (human) dehydrogenase inhibition | Potency, µM (top dose mostly 57.1 µM), for the others: at the top dose activity change, negative = inhibition, actives largely listed as inhibitors | AID 886 | recombinant HADH2, NADH fluorescence, beta-hydroxybutyryl-CoA | 73,000 tested, 3.4% active; note: potency is the fitted concentration of half-maximal effect; % is set by controls: 0 for no effect and ±100 for the full control effect; nearly all actives have a fitted effect of over 60% in size
Target sequence (Q99714 whole entry, looked up, one chain of several): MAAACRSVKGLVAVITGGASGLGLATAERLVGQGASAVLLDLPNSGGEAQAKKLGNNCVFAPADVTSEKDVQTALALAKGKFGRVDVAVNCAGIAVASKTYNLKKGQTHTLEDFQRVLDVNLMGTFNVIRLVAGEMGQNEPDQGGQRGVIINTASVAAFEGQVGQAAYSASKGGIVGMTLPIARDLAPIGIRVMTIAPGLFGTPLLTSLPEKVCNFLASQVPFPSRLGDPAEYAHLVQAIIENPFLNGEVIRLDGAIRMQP
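20 nM HADH2 + cpd, 15 min RT; add 1 mM NAD+/90 uM beta-hydroxybutyryl-CoA; kinetic fluorescence 360/450 nm, 4 min. Tris-HCl pH 9.0, 0.01% Tween-20.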
Starred values were filed as active, the others as inactive; [ ] = remark or other dose. Compounds with a hit are over-represented: about 13% of the library has one in this group of screens. Unless noted, calls come from the whole dose curve; as a rule, active = well fitted curve in the direction sought with a large enough effect; inconclusive = small, poorly fitted or top-dose-only effect, or another doubt; inactive = no such curve, though single readings can be large; an effect the other way counts as inactive or inconclusive.

How did COC(=O)CSc1nc2ccccc2c(=O)n1C do in these assays?
AID923: 2%; A350 autofl: inactive; HSD17B inh: -12%; GBA activity: >77; 4-MU autofl: inactive; HADH2 inh: 6%

What do the screens show for `Cc1cc(N)ccc1NC(=O)c1ccccc1`?
AID923: -2%; A350 autofl: inactive; HSD17B inh: 7%; GBA activity: >77; 4-MU autofl: inactive; HADH2 inh: 2%

How did COc1ccc(C(=O)Nc2ccccc2-c2nnn(CC(=O)NCc3ccco3)n2)cc1 do in these assays?
AID923: 1%; A350 autofl: inactive; HSD17B inh: 32µM*; GBA activity: >77; 4-MU autofl: inactive; HADH2 inh: -29%

What do the screens show for `Cc1ccc(C)n1-c1ccc(C(=O)N2CCOCC2)cc1`?
AID923: -2%; A350 autofl: inactive; HSD17B inh: -12%; GBA activity: >77; 4-MU autofl: inactive; HADH2 inh: -4%

What do the screens show for `COc1cccc(CC(NC(C)=O)C(=O)NC2CCN(c3nc(C)cc(C)c3C#N)CC2)c1OC` (stereo not given)?
AID923: -1%; A350 autofl: 1.1e-07M*; HSD17B inh: 25µM*; GBA activity: >77; 4-MU autofl: 8.6e-08M*; HADH2 inh: 15%

Results for CCN(Cc1ccccc1)C(c1cccc(C#N)c1)c1nnnn1C(C)(C)C (stereo not given) ?
AID923: -1%; A350 autofl: inactive; HSD17B inh: -4%; GBA activity: inconclusive; 4-MU autofl: inactive; HADH2 inh: -6%

How did Cc1c(C(=O)O)sc(=S)n1-c1ccccc1 do in these assays?
A350 autofl: inconclusive; 4-MU autofl: inactive

Results for COc1ccc(CNC(=O)NCc2ccc(OC)c(OC)c2)cc1OC ?
AID923: -1%; A350 autofl: inactive; HSD17B inh: 5%; GBA activity: >77; 4-MU autofl: inactive; HADH2 inh: 6%

How did O=C(O)c1ccc(NS(=O)(=O)c2cc(Cl)ccc2Cl)cc1 do in these assays?
AID923: -1%; HSD17B inh: 5%; HADH2 inh: 3%

How did COc1ccc(-c2cc3nc4c(c(=O)n3[nH]2)CCC4)cc1 do in these assays?
AID923: 0%; A350 autofl: inactive; HSD17B inh: 13µM*; GBA activity: >77; 4-MU autofl: inactive; HADH2 inh: inconclusive

How did CCOC(=O)c1sc(NC(C)=O)cc1C do in these assays?
AID923: -4%; HSD17B inh: -8%; HADH2 inh: -6%

What do the screens show for `Cn1c(=O)n(CC(N)=O)c2ccccc21`?
AID923: 2%; A350 autofl: inactive; HSD17B inh: 6%; GBA activity: >77; 4-MU autofl: inactive; HADH2 inh: -3%

Results for Nc1nonc1C(=O)NCCNCc1cc(Br)ccc1OCc1ccc(F)cc1 ?
AID923: 0%; A350 autofl: 3.8e-08M*; HSD17B inh: 4%; 4-MU autofl: 3.7e-08M*; HADH2 inh: 3%

How did COc1ccc(Cl)cc1NC(=O)c1cnc2n(c1=O)CCS2 do in these assays?
AID923: 1%; HSD17B inh: 10µM*; HADH2 inh: -22%

Results for Cc1ccc(O)c(Sc2cc(C)ccc2O)c1 ?
AID923: -3%; A350 autofl: inactive; HSD17B inh: -15%; GBA activity: >77; 4-MU autofl: inactive; HADH2 inh: inconclusive

What do the screens show for `COc1ccccc1NC(=O)Cn1nnc(-c2ccccc2NC(=O)c2ccco2)n1`?
AID923: -1%; A350 autofl: inactive; HSD17B inh: inconclusive; GBA activity: >77; 4-MU autofl: inactive; HADH2 inh: -6%

What do the screens show for `Cc1cc(NC(=O)c2cccc(F)c2)ncc1NC(=O)c1ccco1`?
AID923: -2%; A350 autofl: inactive; HSD17B inh: -6%; GBA activity: >77; 4-MU autofl: inactive; HADH2 inh: -1%

Results for NC(=O)CSc1nnc2n(-c3ccccc3)c(=O)c3c4c(sc3n12)CCCCC4 ?
A350 autofl: inactive; 4-MU autofl: inactive

What do the screens show for `CCN(Cc1cc2ccccc2[nH]c1=O)C(=O)C(C)C`?
AID923: -2%; A350 autofl: inconclusive; HSD17B inh: 4%; GBA activity: >77; 4-MU autofl: inactive; HADH2 inh: 1%
